Compounds without any hit were thinned out: in the full panel of roughly 83,000, 20% have a hit.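 Growth was measured after 48 h exposure to one concentration of compound in 96-well plates. Values under 10 count as active.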 Activity calls are given as the source filed them.

The experiment deals with A549/ATCC NSCLC. Description: NCI-60 one-dose screen, 48 h (100 = growth as untreated, 0 = no growth, -100 = all killed). To be noted: 10 µM unless noted.
Turning to `Clc1cccc(Nc2ncnc3ccc(-c4cnc5[nH]ccc5c4)cc23)c1`, the growth was 50.1% (inactive).
The figure for `Nc1cc(C(=O)NC[C@H]2CN(c3ccc(N4CCC(C(=O)O)CC4)cc3)C(=O)O2)ccc1Cl` is 98.5% (inactive).
In the case of `N#CSCC1CC(O)(c2ccccc2)CC(c2ccc(F)cc2)O1` (stereo not given), the growth was 27.8% (inactive).
The figure for `CCOC(=O)c1ccc2c(c1)nc(-c1ccccc1)n2C1CCCCC1` is 68.3% (inactive).
The figure for `Cc1cn(-c2cc(NC(=O)c3cncc(C#Cc4cnc(N)c5ncccc45)c3)cc(C(F)(F)F)c2)cn1` is 88.1% (inactive); for `CCN(CC)Cc1cc(C=C2C(=O)NC(=S)NC2=O)cc(OC)c1O` it is 109% (inactive).
The figure for `COc1cc(/C=C/C(=O)c2ccc(F)cc2)ccc1OCCCCOc1ccc(/C=C/C(=O)c2c(C)nc3ccccc3c2C)cc1OC` is 76.9% (inactive).
For `O=C1/C(=C/c2cccc(F)c2)CN(C(=O)C(Cl)Cl)C/C1=C\c1cccc(F)c1`, the growth is -28.7% (active).
Consider `N#Cc1ccc(O)c(C2=NCC(c3ccccc3)O2)c1` (stereo not given), for which the growth is 32% (inactive).
The figure for `N=C(N)c1ccc(-c2ccc(-c3ccccc3)o2)cc1` is -30.1% (active).
The figure for `COC12C=C/C(=C(/C(=O)OCc3ccncc3)C(=O)CCCCCCCCC3(OC)C=C/C(=C(/C(=O)OCc4ccncc4)C(=O)CCCCCCCC1)O3)O2` is 9.15% (active); for `COC(=O)/C=C1/SC(=Nc2cccc(OC)c2)N(CCc2c[nH]c3ccc(O)cc23)C1=O` it is 87.3% (inactive).
Regarding `Cn1ccnc1C(=O)/C=C/c1ccc(CC(=O)Nc2cc(C(F)(F)F)cc(C(F)(F)F)c2)cc1`, the growth is 60.1% (inactive).
Turning to `CS(=O)(=O)Nc1cc(-c2ccc3ncnc(Nc4ccc5c(cnn5Cc5ccc(F)cc5)c4)c3c2)cnc1Cl`, the growth was 78.7% (inactive).
Turning to `CCSc1nc2scc(C)c2c(=O)[nH]1`, the growth is 99.2% (inactive).
The figure for `Fc1cccc(Oc2ccc(Nc3ncnc4ccc(OCCCN5CCOCC5)cc34)cc2Cl)c1` is 48.3% (inactive); for `O=C(Nc1cccc2ccccc12)NC1CC1` it is 103% (inactive); for `Clc1ccc2c(NC3CCC(N4CCOCC4)CC3)ccnc2c1` (stereo not given) it is 74.5% (inactive).
The figure for `Cc1cc(N2CCN(CCNc3ccnc4cc(Cl)ccc34)CC2)nc(N2CCOCC2)n1` is 71.4% (inactive).
The figure for `c1cnc2c(-c3nc4ccc5[nH]ncc5c4c4c3CCCC4)c[nH]c2c1` is 16.6% (inactive); for `O=C(O)c1ccc(-n2cc(/C=N/Nc3ccccc3)c(-c3ccc(F)cc3F)n2)cc1` it is 60% (inactive); for `C=C(CBr)[C@@H]1CC[C@]2(C(=O)O)CC[C@]3(C)[C@H](CC[C@@H]4[C@@]5(C)CCC(=O)C(C)(C)[C@@H]5CC[C@]43C)[C@@H]12` it is 57.7% (inactive).
In the case of `O=C(CSC(=S)n1cnnc1)NC(=O)c1ccccc1`, the growth is 114% (inactive).
The figure for `CC(C)(C)CC(C)(C)NC(=O)Nc1ncccc1OCc1ccccc1` is 89.8% (inactive); for `Oc1ccc(Cl)cc1/C=N\NC(=S)N/N=C/c1cc(Cl)ccc1O` it is 37.4% (inactive).
Consider `CCc1ncnc2c1ccn2C(C)c1ccc(OC)c(F)c1` (stereo not given), for which the growth is 41.1% (inactive).
The figure for `C/C(=N\O)c1ccc(Cl)cc1` is 97.9% (inactive); for `CN(C)CCNC(=O)c1cc2c3cc(Cl)ccc3[nH]c2c2ncccc12` it is 9.53% (active).
As for `O=C(/C=C/c1ccco1)Nc1ncc(Cc2cccc(C(F)(F)F)c2)s1`, the growth was 11.6% (inactive).
The figure for `Cc1cc(S(=O)(=O)/N=C(\N)n2nc(C)c(C)c2C)c(SCc2ccccc2)cc1Cl` is 52.9% (inactive); for `CN(c1cc2ncc(=O)[nH]c2cc1NC(N)=NCc1ccc(Cl)cc1)C1CCCCC1` it is 89.3% (inactive); for `COc1cc(-c2nc3sccn3c2-c2ccnc(NCCNS(=O)(=O)c3ccccc3)n2)ccc1F` it is 45.5% (inactive).
Turning to `O=C(Nc1cccc(-c2ccc(N3CCOCC3)nn2)c1)Nc1cccc(C(F)(F)F)c1`, the growth was 56.4% (inactive).
The figure for `COCCNC(=O)Nc1ccc2nc(-c3cccs3)c(-c3cccs3)nc2c1` is 87.5% (inactive); for `O=C1/C=C/[C@@H](O)[C@@H]2C[C@@H](O)C[C@H]2/C=C/CCC[C@H](CCc2ccccc2)O1` it is 16.6% (inactive); for `CC(=O)Oc1ccc(/C(=C(\C)c2ccc(Cl)cc2)c2ccc(OCCN3CCCCC3)cc2)cc1` it is 31.7% (inactive).
With `N#Cc1nc(-c2ccc(F)cc2)oc1S(=O)(=O)N1CCOCC1`, the growth is 107% (inactive).
The figure for `C#CCNC(=O)[C@H](CC)[C@H]1CC[C@H](C)[C@H]([C@@H](C)[C@H](O)[C@H](C)C(=O)[C@H](CC)C2O[C@]3(C=CC(=O)[C@]4(CC[C@@](C)([C@H]5CC[C@](O)(CC)[C@H](C)O5)O4)O3)[C@H](C)C[C@@H]2C)O1` (stereo not given in full) is 44% (inactive); for `COc1ccc(CNc2c3ccccc3nc3ccccc23)cc1` it is 28.9% (inactive).
The figure for `Clc1cc(Cl)c(Cl)c(-c2nnc(SCc3ccncc3Br)o2)c1` is 153% (inactive).

The values above are taken from PubChem BioAssay (NCI).
